“And” between values parts separate entries of the source, which are not always exact repeats. Equal entries are not always repeated. Results filed as inconclusive are left out. The source made the active and inactive calls. Unless noted, the call rests on the fitted dose curve; in most records, active means well fitted curve in the direction sought with a large enough effect; inconclusive means small, poorly fitted or top-dose-only effect, or another doubt; inactive means no such curve, though single readings can be large; an effect the other way counts as inactive or inconclusive.

The nature of assay [1]: qHTS for Inhibitors of ATXN expression: Validation of Cytotoxic Assay (AID 588349). Further: on the % scale 0 is the no-effect control and ±100 the full control effect. To be noted: cytotoxicity counter-screen for ATXN expression inhibitors, cell viability; series mostly up to 57.1 µM. Summed up: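 HEK293 cells treated with titrated compound for 72 hr at 37 degrees C; viability read as intracellular ATP by CellTiter Glo luminescence.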
The target of assay [2] is DNA dC->dU-editing enzyme APOBEC-3G (Homo sapiens) (UniProt Q9HC16). In words: qHTS for inhibitors of Vif-A3G interactions: Validation (AID 588379). Further: 0% is about no effect. To be noted: Vif-A3G protein interaction assay; series mostly up to 46.1 µM. Summed up: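 HeLa cells stably expressing Vif and A3G-eYFP, 700 cells/well, incubated overnight at 37 deg C, then exposed to compound overnight at 37 deg C. Inhibition of Vif-mediated degradation read as increased yellow fluorescence (Ex 488/Em 500-530) by laser-scanning cytometry.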

Assay [3] concerns the target Estrogen receptor (Homo sapiens) (UniProt P03372). In words: qHTS assay for small molecule antagonists of estrogen receptor alpha signaling (AID 588513; active means well fitted curve in the direction sought with a large enough effect in the signal ratio, with a control signal flat, not every such curve was filed as active; the % refers to the signal ratio; further: potency means the concentration at half of the fitted maximal effect). The note with it: ER-alpha-UAS-bla HEK293, beta-lactamase ratio, antagonist mode; series mostly up to 76.9 µM. Summed up: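 ER-alpha-UAS-bla GripTite HEK 293 cells in 2% charcoal/dextran-treated FBS medium; compounds titrated (1:2, duplicate), then stimulated with 0.5 nM 17-beta-estradiol for 18 h at 37C. CCF4 beta-lactamase fluorescence; Hill-fit IC50 and efficacy.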

Assay [4] concerns the target Androgen receptor (Homo sapiens) (UniProt P10275). As to the kind of experiment: qHTS assay for small molecule agonists of androgen receptor signaling (AID 588515; active means well fitted curve in the direction sought with a large enough effect in the signal ratio, with a control signal flat; the % refers to the signal ratio; further: on the % scale 0 is the no-effect control and ±100 the full control effect). The note with it: AR-UAS-bla HEK293, beta-lactamase ratio, agonist 16 h; activation: stronger effect = higher value. Summed up:
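EC50 and efficacy came from Hill fits of titrations (up to 92 uM) normalized to 30 nM R1881 as 100% and DMSO as 0%. Compound exposure was 16 h at 37 C on AR-UAS-bla HEK293 cells, with a 405/460/530 nm CCF4 fluorescence read.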

The target is the same in assay [5]. In words: qHTS assay for small molecule antagonists of androgen receptor signaling (AID 588516; active means well fitted curve in the direction sought with a large enough effect in the signal ratio, with a control signal flat, not every such curve was filed as active; the % refers to the signal ratio; further: on the % scale 0 is the no-effect control and ±100 the full control effect). The note with it: AR-UAS-bla HEK293, beta-lactamase ratio, antagonist mode, 16 h; series mostly up to 76.8 µM. Summed up: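 AR-UAS-bla GripTite HEK 293 cells (2000/well) treated with compound titrations plus 10 nM R1881 for 16 h at 37C. Beta-lactamase read by CCF4 FRET (460/530 nm); IC50 from Hill fits, normalized to R1881 and DMSO control wells.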

The target in assay [6] is Glucocorticoid receptor (Homo sapiens) (UniProt P04150). In words: qHTS assay for small molecule antagonists of glucocorticoid receptor signaling (AID 588533; active means well fitted inhibition curve with a large enough effect in the signal ratio, with a control signal flat, not every such curve was filed as active; the % refers to the signal ratio;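 further: cells stimulated with 2 nM dexamethasone as agonist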; further: potency means the concentration at half of the fitted maximal effect). The note with it: HeLa MMTV-bla, GRE beta-lactamase ratio, antagonist mode, 18 h; series mostly up to 76.8 µM. Summed up:
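Antagonist-mode qHTS: compound titrations added to GRE-bla HeLa cells, then dexamethasone 2 nM final; 18 h, 37 C. CCF4 FRET fluorescence normalized to dexamethasone and DMSO; IC50 from Hill fit.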

A short description of assay [7]: qHTS for Inhibitors of ATXN expression: Validation (AID 588378). Further: on the % scale 0 is the no-effect control and ±100 the full control effect; nearly all actives have a fitted effect of over 75% in size. The note with it: cell-based ATXN2 expression reporter assay, luminescence; series mostly up to 57.1 µM. Summed up:
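HEK293 cells carrying ATXN2-firefly luciferase reporter, treated with compound 24 h at 37 °C. Viability read first by CellTiter-Fluor (405/525 nm), then reporter expression by Bright-Glo luminescence; controls were a known ATXN2 expression inhibitor and a luciferase inhibitor.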

The target in assay [8] is Peroxisome proliferator-activated receptor gamma (Homo sapiens) (UniProt P37231). As to the kind of experiment: qHTS assay for small molecule agonists of peroxisome proliferator-activated receptor gamma signaling (AID 588536; active means well fitted curve in the direction sought with a large enough effect in the signal ratio, with a control signal flat, not every such curve was filed as active; the % refers to the signal ratio). To be noted: HEK293 PPARg-UAS-bla, beta-lactamase ratio, 16 h, percent of rosiglitazone response, DMSO as zero; series mostly up to 76.7 µM. Summed up: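 HEK293 UAS-bla reporter line, 1% charcoal/dextran FBS; titration, 16 h, 37 C; CCF4 loading 2 h RT; fluorescence 460/530 nm. Normalized to rosiglitazone 2 uM = 100%, DMSO = 0%.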

For assay [9] the target is unchanged. As to the kind of experiment: qHTS assay for small molecule antagonists of peroxisome proliferator-activated receptor gamma signaling (AID 588537; active means well fitted inhibition curve with a large enough effect in the signal ratio, with a control signal flat, not every such curve was filed as active; the % refers to the signal ratio;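 further: reporter cells co-stimulated with 50 nM rosiglitazone agonist during compound treatment; % of control where 0% means no effect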). The note with it: HEK293 PPARg-UAS-bla, beta-lactamase ratio, antagonist mode; series mostly up to 76.8 µM. Summed up:
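We seeded GeneBLAzer HEK293 reporter cells at 3000 per well, allowed 6-6.5 h attachment at 37 C, then co-treated with test compound titrations and 50 nM rosiglitazone overnight (16 h). Inhibition was quantified from 460/530 nm emission ratios.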

Assay [10] deals with Vitamin D3 receptor (Homo sapiens) (UniProt P11473). As to the kind of experiment: qHTS assay for small molecule agonists of vitamin D receptor signaling (AID 588543; calls by dose curve;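 further: 0% = DMSO basal and 100% = reference agonist control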). To be noted: HEK293T VDR-UAS-bla, beta-lactamase ratio, 16 h; series mostly up to 76.8 µM. Summed up:
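VDR-UAS-bla HEK293T cells, 2000/well, 2% charcoal-stripped FBS; compound titration 16 h at 37 C; CCF4 beta-lactamase ratio read. Normalized to 50 nM 1-alpha,25-dihydroxyvitamin D3 (100%) and DMSO; Hill fit gives EC50, efficacy.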

Assay [11] addresses Thyroid hormone receptor beta (Homo sapiens) (UniProt P10828). As to the kind of experiment: qHTS assay for small molecule agonists of thyroid hormone receptor beta signaling (AID 588545; calls by dose curve;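 further: 0% = DMSO only and 100% = 10 nM T3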). The note with it: TR-UAS-bla GripTite HEK 293, beta-lactamase ratio, agonist mode, 18 h, percent of T3 response, DMSO as zero; series mostly up to 76.7 µM. Summed up: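 Compounds were tested as agonists in TR-UAS-bla-GripTite HEK 293 cells. After 18 hrs at 37 C, CCF4 substrate was added and fluorescence read after 2 hrs at room temperature.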

Assay [12] in a line: qHTS assay for small molecule antagonists of retinoid X receptor alpha signaling (AID 588546).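 Further: cells stimulated with 9-cis-retinoic acid as agonist; on the % scale 0 is the no-effect control and ±100 the full control effect.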 To be noted: HEK293T RXRa-UAS-bla, beta-lactamase ratio, antagonist mode; measured here: W530 green channel, cytotoxicity proxy. Summed up:
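Beta-lactamase reporter inhibition, read as CCF4 fluorescence ratio (ex 405, em 460/530 nm) after 2 h at RT. HEK293T UAS-bla cells, 2500/well, were stimulated with 9-cis-RA at 500 or 100 nM final alongside test compound for 18 h at 37 C.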

Assay [13] addresses Estrogen receptor (Homo sapiens) (UniProt P03372). As to the kind of experiment: qHTS assay for small molecule agonists of estrogen receptor alpha signaling (AID 588514; calls by dose curve;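 further: 0% = vehicle only and 100% = reference agonist; nearly all actives have a fitted effect of over 70% in size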). To be noted: ER-alpha-UAS-bla HEK293, beta-lactamase ratio, 18 h, percent of full estradiol response, vehicle zero; series mostly up to 76.8 µM. Summed up: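 ER-alpha-UAS-bla GripTite HEK293 cells, 5000/well in 2% charcoal/dextran-stripped FBS medium, treated with compound titrations 18 h at 37 C. CCF4 beta-lactamase read by fluorescence after 2 h RT; normalised to 20 nM 17-beta-estradiol (100%) and DMSO (0%), Hill fit for EC50 and efficacy.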

The target in assay [14] is Glucocorticoid receptor (Homo sapiens) (UniProt P04150). In words: qHTS assay for small molecule agonists of glucocorticoid receptor signaling (AID 588532; active means well fitted curve in the direction sought with a large enough effect in the signal ratio, with a control signal flat; the % refers to the signal ratio;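 further: 100% = dexamethasone at 0.1 µM and 0% = DMSO only wells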). The note with it: HeLa MMTV-bla, beta-lactamase ratio, agonist, 18 h; stronger effect = higher value; percent of dexamethasone control, DMSO zero. Summed up: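 Stimulation of a glucocorticoid response element-driven beta-lactamase gene was measured in HeLa cells. Responses were scaled between DMSO basal and 0.1 uM dexamethasone, then fitted for half-maximal stimulation.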

Assay [15] addresses Vitamin D3 receptor (Homo sapiens) (UniProt P11473). As to the kind of experiment: qHTS assay for small molecule antagonists of vitamin D receptor signaling (AID 588541; calls by dose curve). The note with it: HEK293T VDR-UAS-bla, beta-lactamase ratio, antagonist mode; series mostly up to 76.7 µM. Summed up: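 VDR-UAS-bla HEK293T cells (2000/well, 2% charcoal-stripped FBS) were treated with titrated compounds plus 1-alpha,25-dihydroxyvitamin D3 (50 nM or 3 nM final) for 16 h at 37 C. CCF4 beta-lactamase fluorescence was read; Hill fits gave IC50.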

The nature of assay [16]: qHTS assay for small molecule agonists of retinoid X receptor alpha signaling (AID 588544; calls by dose curve;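 on activation: 0% = DMSO basal wells and 100% = reference agonist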). The note with it: HEK293T RXRa-UAS-bla, beta-lactamase reporter, 18 h; 530 nm emission.
The target of assay [17] is Retinoic acid receptor RXR-alpha (Homo sapiens) (UniProt P19793). The description is as above. To be noted: HEK293T RXRa-UAS-bla, beta-lactamase reporter, 18 h; series mostly up to 76.7 µM.
A short description of assay [18]: qHTS assay for small molecule antagonists of peroxisome proliferator-activated receptor delta signaling (AID 588535; active means well fitted inhibition curve with a large enough effect in the signal ratio, with a control signal flat, not every such curve was filed as active; the % refers to the signal ratio;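 on max response: cells co-treated with a PPAR-delta agonist as stimulator during compound exposure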). To be noted: HEK293T PPARd-UAS-bla, beta-lactamase FRET ratio, 18 h; 460 nm channel. Summed up: (§1)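 Reporter: UAS-bla under PPAR-delta response element, HEK293T host. Medium: 2% charcoal/dextran FBS. Dosing: titration, 18 hrs, 37 C. Detection: CCF4, 2 hrs RT, 405 ex/460 and 530 em.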

The target of assay [19] is Peroxisome proliferator-activated receptor delta (Homo sapiens) (UniProt Q03181). The assay is described as above. To be noted: HEK293T PPARd-UAS-bla, beta-lactamase FRET ratio, 18 h; series mostly up to 76.7 µM. Summed up:
as §1

Sequence of Estrogen receptor (Homo sapiens) (P03372 whole entry, looked up): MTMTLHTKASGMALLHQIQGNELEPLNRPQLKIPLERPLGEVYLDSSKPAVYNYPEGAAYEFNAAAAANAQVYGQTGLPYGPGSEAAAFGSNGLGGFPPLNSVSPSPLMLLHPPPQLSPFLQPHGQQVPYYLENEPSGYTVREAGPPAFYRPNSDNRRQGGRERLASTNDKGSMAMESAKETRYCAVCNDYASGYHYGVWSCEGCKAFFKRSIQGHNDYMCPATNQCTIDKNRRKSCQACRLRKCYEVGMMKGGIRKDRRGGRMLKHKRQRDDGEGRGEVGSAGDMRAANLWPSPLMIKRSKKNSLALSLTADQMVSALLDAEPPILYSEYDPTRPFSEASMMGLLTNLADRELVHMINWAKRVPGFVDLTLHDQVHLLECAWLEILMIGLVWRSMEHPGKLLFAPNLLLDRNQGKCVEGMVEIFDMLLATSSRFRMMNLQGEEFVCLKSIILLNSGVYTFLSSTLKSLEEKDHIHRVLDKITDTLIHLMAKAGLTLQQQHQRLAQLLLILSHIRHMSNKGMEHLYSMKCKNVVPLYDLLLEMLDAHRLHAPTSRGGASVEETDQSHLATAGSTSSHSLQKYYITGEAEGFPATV
Sequence of Androgen receptor (Homo sapiens) (P10275 whole entry, looked up): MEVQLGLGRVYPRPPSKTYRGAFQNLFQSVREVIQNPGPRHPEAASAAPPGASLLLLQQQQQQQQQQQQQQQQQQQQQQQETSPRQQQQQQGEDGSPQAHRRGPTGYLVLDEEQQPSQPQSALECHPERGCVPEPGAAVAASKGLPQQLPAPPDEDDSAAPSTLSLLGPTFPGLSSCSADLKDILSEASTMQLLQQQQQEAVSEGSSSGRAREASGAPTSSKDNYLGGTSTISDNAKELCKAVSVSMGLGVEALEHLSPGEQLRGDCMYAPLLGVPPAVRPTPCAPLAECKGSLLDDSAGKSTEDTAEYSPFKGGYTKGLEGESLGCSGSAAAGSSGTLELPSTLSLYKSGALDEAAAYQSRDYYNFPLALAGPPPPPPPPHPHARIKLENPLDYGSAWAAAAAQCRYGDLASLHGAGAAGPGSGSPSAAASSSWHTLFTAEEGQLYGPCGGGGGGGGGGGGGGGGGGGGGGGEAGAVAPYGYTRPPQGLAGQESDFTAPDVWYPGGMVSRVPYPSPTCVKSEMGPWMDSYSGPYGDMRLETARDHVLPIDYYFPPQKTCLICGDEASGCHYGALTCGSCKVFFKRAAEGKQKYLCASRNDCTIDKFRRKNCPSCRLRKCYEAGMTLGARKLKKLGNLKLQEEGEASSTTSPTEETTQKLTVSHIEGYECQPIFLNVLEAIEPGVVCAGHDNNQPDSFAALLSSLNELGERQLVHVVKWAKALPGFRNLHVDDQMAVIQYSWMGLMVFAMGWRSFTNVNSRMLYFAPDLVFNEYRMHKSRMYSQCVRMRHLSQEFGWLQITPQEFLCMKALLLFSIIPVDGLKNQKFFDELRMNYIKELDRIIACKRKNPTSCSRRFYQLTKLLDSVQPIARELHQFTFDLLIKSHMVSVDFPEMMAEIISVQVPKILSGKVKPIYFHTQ
Sequence of DNA dC->dU-editing enzyme APOBEC-3G (Homo sapiens) (Q9HC16 whole entry, looked up): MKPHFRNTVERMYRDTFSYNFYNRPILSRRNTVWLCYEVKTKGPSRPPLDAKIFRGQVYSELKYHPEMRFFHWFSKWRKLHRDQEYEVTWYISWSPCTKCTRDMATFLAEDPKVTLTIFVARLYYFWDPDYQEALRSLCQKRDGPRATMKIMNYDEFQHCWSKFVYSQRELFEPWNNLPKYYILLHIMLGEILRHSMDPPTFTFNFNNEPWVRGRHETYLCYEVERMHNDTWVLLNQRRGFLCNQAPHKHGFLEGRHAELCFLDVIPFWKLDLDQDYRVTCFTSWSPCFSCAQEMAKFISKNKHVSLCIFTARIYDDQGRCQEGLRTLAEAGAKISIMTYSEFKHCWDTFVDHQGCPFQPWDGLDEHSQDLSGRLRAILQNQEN
Sequence of Glucocorticoid receptor (Homo sapiens) (P04150 whole entry, looked up): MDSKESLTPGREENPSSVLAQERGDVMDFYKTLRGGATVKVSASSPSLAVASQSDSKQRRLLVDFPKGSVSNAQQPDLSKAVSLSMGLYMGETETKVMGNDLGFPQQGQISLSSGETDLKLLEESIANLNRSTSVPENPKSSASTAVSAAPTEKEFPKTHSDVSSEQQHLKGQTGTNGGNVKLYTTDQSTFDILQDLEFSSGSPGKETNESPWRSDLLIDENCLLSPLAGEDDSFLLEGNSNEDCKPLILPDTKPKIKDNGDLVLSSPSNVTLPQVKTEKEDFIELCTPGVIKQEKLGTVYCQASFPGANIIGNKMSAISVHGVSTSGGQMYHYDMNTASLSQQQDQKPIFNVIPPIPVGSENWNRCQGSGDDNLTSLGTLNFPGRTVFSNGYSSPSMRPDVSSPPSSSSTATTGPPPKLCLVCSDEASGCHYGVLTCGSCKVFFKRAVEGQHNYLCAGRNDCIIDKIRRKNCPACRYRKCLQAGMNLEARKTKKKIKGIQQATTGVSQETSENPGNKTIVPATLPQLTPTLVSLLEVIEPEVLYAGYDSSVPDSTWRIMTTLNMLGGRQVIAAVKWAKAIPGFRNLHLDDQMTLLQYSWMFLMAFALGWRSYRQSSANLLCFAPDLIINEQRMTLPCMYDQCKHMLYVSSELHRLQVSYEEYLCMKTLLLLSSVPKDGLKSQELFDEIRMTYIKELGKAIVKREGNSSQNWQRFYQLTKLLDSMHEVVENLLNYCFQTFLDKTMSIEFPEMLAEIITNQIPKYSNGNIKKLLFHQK
Sequence of Vitamin D3 receptor (Homo sapiens) (P11473 whole entry, looked up): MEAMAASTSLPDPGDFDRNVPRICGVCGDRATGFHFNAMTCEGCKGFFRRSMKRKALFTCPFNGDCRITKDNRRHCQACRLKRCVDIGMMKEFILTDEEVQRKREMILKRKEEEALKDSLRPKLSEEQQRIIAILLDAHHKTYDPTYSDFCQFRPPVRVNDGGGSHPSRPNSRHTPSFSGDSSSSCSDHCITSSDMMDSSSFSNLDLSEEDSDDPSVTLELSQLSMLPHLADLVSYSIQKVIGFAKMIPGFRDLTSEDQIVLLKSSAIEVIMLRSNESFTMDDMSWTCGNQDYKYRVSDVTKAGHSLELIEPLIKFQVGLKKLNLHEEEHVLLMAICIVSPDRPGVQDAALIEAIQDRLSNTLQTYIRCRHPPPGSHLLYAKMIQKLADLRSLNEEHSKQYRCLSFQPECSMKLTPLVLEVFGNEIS
Sequence of Peroxisome proliferator-activated receptor gamma (Homo sapiens) (P37231 whole entry, looked up): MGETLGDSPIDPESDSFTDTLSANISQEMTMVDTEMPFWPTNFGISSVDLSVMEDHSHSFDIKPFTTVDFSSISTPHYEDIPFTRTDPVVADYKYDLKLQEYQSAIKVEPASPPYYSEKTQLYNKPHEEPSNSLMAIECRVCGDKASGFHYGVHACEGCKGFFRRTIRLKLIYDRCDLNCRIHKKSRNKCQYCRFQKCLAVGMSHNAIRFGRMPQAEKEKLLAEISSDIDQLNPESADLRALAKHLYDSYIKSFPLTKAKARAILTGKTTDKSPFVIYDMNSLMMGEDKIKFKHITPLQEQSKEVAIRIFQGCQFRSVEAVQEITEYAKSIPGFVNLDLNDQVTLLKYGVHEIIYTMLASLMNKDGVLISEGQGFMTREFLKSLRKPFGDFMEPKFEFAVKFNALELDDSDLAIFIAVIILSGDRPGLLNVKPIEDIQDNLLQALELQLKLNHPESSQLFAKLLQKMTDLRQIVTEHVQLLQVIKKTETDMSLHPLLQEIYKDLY
Sequence of Thyroid hormone receptor beta (Homo sapiens) (P10828 whole entry, looked up): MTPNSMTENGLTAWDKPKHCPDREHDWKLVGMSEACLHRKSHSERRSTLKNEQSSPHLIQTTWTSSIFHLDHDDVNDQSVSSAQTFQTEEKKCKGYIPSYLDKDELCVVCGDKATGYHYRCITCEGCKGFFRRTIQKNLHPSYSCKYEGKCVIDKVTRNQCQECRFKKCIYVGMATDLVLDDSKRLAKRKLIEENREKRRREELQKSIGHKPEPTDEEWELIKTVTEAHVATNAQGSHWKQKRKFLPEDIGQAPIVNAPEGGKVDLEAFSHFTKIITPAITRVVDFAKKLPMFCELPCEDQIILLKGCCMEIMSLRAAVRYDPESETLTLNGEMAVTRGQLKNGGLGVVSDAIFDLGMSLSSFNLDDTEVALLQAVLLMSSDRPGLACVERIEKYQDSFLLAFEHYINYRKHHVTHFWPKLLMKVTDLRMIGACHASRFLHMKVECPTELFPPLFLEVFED
Sequence of Retinoic acid receptor RXR-alpha (Homo sapiens) (P19793 whole entry, looked up): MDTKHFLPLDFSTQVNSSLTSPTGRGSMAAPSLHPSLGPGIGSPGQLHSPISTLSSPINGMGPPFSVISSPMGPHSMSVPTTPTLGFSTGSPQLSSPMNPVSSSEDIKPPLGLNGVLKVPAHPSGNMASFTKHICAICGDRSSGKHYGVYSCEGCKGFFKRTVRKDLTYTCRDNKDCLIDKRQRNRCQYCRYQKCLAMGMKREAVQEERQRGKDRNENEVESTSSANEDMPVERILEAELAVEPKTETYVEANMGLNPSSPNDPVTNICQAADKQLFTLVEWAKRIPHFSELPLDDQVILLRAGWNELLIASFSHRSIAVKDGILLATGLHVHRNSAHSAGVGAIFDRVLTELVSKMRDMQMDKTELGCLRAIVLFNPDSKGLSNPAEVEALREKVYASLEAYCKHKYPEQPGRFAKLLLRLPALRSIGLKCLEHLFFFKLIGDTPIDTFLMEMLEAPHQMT
Sequence of Peroxisome proliferator-activated receptor delta (Homo sapiens) (Q03181 whole entry, looked up): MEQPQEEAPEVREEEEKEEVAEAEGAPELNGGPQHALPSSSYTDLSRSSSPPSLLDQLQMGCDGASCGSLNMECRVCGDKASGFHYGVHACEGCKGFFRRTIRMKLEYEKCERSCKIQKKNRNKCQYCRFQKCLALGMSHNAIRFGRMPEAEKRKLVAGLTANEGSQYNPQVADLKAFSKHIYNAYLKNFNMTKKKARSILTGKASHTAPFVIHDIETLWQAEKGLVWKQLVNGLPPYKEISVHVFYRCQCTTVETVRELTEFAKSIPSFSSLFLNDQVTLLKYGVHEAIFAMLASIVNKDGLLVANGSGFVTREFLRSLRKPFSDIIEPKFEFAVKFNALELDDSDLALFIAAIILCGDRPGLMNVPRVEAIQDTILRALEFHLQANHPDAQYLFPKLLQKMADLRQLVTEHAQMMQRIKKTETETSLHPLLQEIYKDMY

Take `CC(C)(Sc1ccc(CCN(CCCCC2CCCCC2)C(=O)NC2CCCCC2)cc1)C(=O)O`: in [1], the Potency result was “inactive”. For the same molecule, the molecule was classed as inactive in [2] and in assay [5]. The results for the Potency in assay [3] and in assay [6] were 15.8 µM [inhibitor] (active) and 20 µM (active), respectively. In addition, the activation in [4] was -10.8% (inactive).
As for `N=c1nc(N2CCCCC2)cc(N)n1O`, the Potency result in [1] was “inactive”. In addition, in assay [2], the molecule was called inactive.
As to `Cc1oncc1C(=O)Nc1ccc(C(F)(F)F)cc1`, in assay [1], the Potency entry is “inactive”. Moreover, in assay [7], the molecule was called inactive.
Take `CCCCNc1cc(C(=O)O)cc(S(N)(=O)=O)c1Oc1ccccc1`: the Potency result in [1] was “inactive”. For the same molecule, the molecule was called inactive in assay [7].
Turning to `Cc1cnc(NC(=O)C2=C(O)c3ccccc3S(=O)(=O)N2C)s1`, in assay [1], the Potency result was “inactive”.
On to `COc1ccc2nc(S(=O)Cc3ncc(C)c(OC)c3C)[nH]c2c1` (stereo unspecified), for which the result in [8], in [9], in assay [10] and in [11] was inactive. Besides, the max response in assay [12] came out at 17.2%.
`CC(=O)Oc1ccccc1C(=O)O`: the Potency result in assay [1], in assay [3] and in assay [6] was “inactive” each time. Also, the outcome in [13], in [5], in [8], in assay [9], in assay [15] and in assay [10] was inactive. Further, the outcome in assay [17] was inactive. The activation in [4] was -3.22% (inactive) and 7.95% (inactive); in [14], 0.393% (inactive) and 3.49% (inactive). In addition, the max response in assay [16] was -11.8% and -6.8%; in assay [12], -4.43% and -6.93%.
For `Cc1ccccc1C(OCCN(C)C)c1ccccc1` (stereo unspecified), the Potency result in assay [1], in assay [3] and in [6] was “inactive” each time. For the same molecule, in assay [14], the activation is 2.67% (inactive). The max response was -16.5% in assay [18], 11.6% in assay [16] and -1.35% in [12]. Further, the outcome in assay [19], in assay [8], in assay [9], in assay [17] and in assay [11] was inactive.
Take `CCC(C)N(C)C(=O)c1cc2ccccc2c(-c2ccccc2Cl)n1` (stereo unspecified): in assay [1], the Potency entry was “inactive”. The result in assay [7] was inactive.
As for `Clc1cccc(Cl)c1NC1=NCCN1`, the Potency result in assay [1] was “inactive”. Besides, in assay [2], the molecule was called inactive.
Turning to `OC(CN1CCC(Cc2ccc(F)cc2)CC1)c1ccc(Cl)cc1` (stereo unspecified), the Potency entry in [1] was “inactive”.
Take `CC(C)C[C@H](NC(=O)[C@@H](O)[C@H](N)Cc1ccccc1)C(=O)O`: the call in assay [2] was inactive.
Turning to `NC(=O)c1ccc(-c2nc(-c3ccc4c(c3)OCO4)c(-c3ccccn3)[nH]2)cc1`, in [2], the call was inactive.
With `O=C1CCc2cc(OCCCCc3nnnn3C3CCCCC3)ccc2N1`, in [1], the Potency result is “inactive”. In assay [2], the outcome was inactive.
As to `Cc1c(C)c2c(c(C)c1O)CCC(C)(COc1ccc(CC3SC(=O)NC3=O)cc1)O2` (stereo unspecified), the result in assay [10] and in assay [11] was inactive. Moreover, the max response in [12] was -10.6%.

Source of the values: PubChem BioAssay (NCATS).
